Bioassay records deposited in PubChem by Center for Chemical Genomics, University of Michigan.
Shown is part of a subset that was picked to be rich in hits.
Dicer inh: human Dicer pre-microRNA cleavage inhibition; cat-ELCCA pre-miR-21 Dicer processing, chemiluminescence; stronger effect = higher value; z-score at 25 µM; 6% of 47,000 active; in the data active = z-score above about 3, passing the limit was not always enough;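 also: higher signal means more uncleaved substrate so more Dicer inhibition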
Target sequence (Q9UPY3 whole entry, looked up): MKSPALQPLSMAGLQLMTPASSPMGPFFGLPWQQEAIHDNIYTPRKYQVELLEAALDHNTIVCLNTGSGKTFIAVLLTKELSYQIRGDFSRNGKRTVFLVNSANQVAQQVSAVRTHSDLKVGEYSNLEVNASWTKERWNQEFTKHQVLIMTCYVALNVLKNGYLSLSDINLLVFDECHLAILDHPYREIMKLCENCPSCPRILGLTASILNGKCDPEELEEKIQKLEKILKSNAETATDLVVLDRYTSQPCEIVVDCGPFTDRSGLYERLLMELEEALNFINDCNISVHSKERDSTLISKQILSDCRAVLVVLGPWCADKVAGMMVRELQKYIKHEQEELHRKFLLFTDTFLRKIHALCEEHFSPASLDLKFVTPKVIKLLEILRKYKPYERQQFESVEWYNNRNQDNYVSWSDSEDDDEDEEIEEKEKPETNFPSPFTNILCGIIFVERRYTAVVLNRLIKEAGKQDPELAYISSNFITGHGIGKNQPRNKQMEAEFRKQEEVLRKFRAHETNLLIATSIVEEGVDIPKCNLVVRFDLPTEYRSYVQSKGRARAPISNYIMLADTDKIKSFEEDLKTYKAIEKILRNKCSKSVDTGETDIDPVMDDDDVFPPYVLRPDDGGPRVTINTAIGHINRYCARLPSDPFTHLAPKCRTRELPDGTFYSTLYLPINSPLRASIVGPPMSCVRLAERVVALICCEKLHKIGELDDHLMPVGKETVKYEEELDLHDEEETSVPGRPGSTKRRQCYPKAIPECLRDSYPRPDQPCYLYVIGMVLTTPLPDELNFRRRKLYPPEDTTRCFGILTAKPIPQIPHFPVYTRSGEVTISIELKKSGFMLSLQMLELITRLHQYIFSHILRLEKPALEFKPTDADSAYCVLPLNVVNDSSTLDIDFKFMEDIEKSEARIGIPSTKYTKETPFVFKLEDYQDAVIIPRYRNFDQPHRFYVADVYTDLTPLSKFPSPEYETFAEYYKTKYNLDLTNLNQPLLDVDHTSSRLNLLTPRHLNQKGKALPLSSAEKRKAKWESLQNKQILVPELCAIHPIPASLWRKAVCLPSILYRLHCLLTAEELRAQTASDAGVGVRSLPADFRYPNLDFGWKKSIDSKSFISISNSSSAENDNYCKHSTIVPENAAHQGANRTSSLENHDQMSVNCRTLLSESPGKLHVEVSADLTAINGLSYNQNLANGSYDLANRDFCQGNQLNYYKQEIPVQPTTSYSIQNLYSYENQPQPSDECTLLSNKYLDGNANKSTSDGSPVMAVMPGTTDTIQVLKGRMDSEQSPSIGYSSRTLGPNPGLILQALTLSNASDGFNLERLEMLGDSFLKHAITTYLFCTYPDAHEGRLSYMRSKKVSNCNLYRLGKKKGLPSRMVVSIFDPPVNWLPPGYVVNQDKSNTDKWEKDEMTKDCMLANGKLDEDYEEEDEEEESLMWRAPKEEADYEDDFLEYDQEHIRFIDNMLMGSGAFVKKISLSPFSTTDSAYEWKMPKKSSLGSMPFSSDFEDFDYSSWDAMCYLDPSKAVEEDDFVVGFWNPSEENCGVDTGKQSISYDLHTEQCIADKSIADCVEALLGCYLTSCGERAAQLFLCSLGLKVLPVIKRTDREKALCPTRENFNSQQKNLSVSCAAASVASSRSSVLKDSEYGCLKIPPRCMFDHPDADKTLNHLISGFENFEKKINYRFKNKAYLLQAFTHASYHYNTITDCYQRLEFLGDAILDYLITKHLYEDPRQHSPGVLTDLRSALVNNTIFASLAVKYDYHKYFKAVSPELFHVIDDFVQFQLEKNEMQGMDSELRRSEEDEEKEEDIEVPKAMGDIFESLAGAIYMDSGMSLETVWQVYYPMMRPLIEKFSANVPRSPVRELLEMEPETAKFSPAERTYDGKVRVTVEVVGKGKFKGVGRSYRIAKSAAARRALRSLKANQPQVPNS
Hits are given with their value; n = inactive.

SMILES	Dicer inh
COC(=O)c1cc(C)nc(Sc2ccccc2NC(=O)c2ccc(OC)cc2)n1	n
CC(C)(C)c1ccc(C(=O)Oc2ccc3occ([N+](=O)[O-])c3c2)cc1	n
O=C1CC(Sc2ncn[nH]2)C(=O)N1c1ccc(-c2ccccc2)cc1 (stereo unspecified)	n
O=C1N(CCCc2ccccc2)c2ccccc2C1(O)c1c[nH]c2ccccc12 (stereo unspecified)	n
O=C(NNc1cc(Cl)ccc1Cl)C1CCCS1 (stereo unspecified)	n
O=C(Oc1ccc2c(c1)oc(=O)c1ccccc12)c1ccccc1	n
CC(C)(O)C#Cc1ccc(/C=N/Nc2ccc(I)cc2)cc1	n
COCc1nnc(NC(=O)c2ccco2)s1	n
COCCCN1C(=O)C(=O)/C(=C(\O)c2ccc(OC)cc2)C12C(=O)N(C)c1ccccc12 (stereo unspecified)	n
Cc1ccc(C2CC(=O)c3c(S(C)=O)sc(C#N)c3C2)cc1 (stereo unspecified)	3.6
O=C(CSc1nnc(-c2ccccc2)o1)c1ccccc1	n
COC(=O)c1c(NC(=O)CCCC(=O)O)sc2c1CCC2	4.3
CN=C1SC(CC(=O)O)C(=O)N1C (stereo unspecified)	20
COC(=O)c1sc(N(C)C)c(C#N)c1-c1ccccc1	n
NC(Cc1c[nH]c2ccc(Br)cc12)C(=O)O (stereo unspecified)	n
CCn1cc(C(=O)O)c(=O)c2cc3c(cc21)OCO3	n
O=C(O)COc1ccc(-c2nc3ccccc3s2)cc1	n
CCN(CC)c1ccc(Nc2nc(-c3c(C)nc4ncccn34)cs2)cc1	4.07
O=C1C2C3c4ccccc4C(c4ccccc43)C2C(=O)N1c1ccc(F)cc1 (stereo unspecified)	n
COc1ccc(CN2CCN(Cc3ccc4c(c3)OCO4)CC2)cc1OCc1ccccc1	n
CCOC(=O)c1c(N)oc2c(-c3ccc(C)cc3)c3c(C(=O)OCC)c(N)oc3cc12	n
Cc1onc(-c2ccccc2)c1-c1csc(N/N=C/c2ccccc2)n1	4.05
CCn1cc(C(=O)O)c(=O)c2cnc(N3CCN(C(=O)Nc4ccccc4)CC3)nc21	n
CC(C)Cc1ccc(C2=Nn3c(nnc3-c3cccs3)SC2C)cc1 (stereo unspecified)	n
Cc1ccc(Nc2nc(C)cc(C)c2C#N)cc1	n
SMILES	Dicer inh
O=C(CC1(O)C(=O)N(CN2CCOCC2)c2ccc(Br)cc21)c1ccc(Cl)cc1 (stereo unspecified)	n
O=C(O)C1CC(=O)N(Cc2ccc(F)cc2)C1 (stereo unspecified)	n
CCOc1ccc(-c2nc(C#N)c(N3CC(C)OC(C)C3)o2)cc1 (stereo unspecified)	n
O=C(c1cccnc1)N(c1ccc2oc(=O)sc2c1)S(=O)(=O)c1ccc(Br)cc1	11
O=C(COc1ccc2c(c1)oc(=O)c1ccccc12)OCc1ccccc1	4.55
O=c1cc(-c2ccccc2)nc2cc(-c3cccs3)[nH]n12	3.13
Cc1nn(-c2cc(C(F)(F)F)ccc2Cl)c(=O)c2noc(C)c12	n
O=C(Nc1ccc(OC(F)(F)F)cc1)Nc1nc(-c2ccc(F)c(F)c2)cs1	n
Cn1ncc2c(N/N=C/c3ccc(C#N)cc3)ncnc21	n
Cn1cc(Cl)c(/C=C(\C#N)S(=O)(=O)C(C)(C)C)n1	4.2
OC1(C#Cc2ccccc2)c2ccccc2-c2ncccc21 (stereo unspecified)	n
O=S1(=O)C=CC(Sc2nnc[nH]2)C1 (stereo unspecified)	n
Cc1ccc(N2C(=O)C3CN=NC3(C)C2=O)cc1 (stereo unspecified)	n
O=C1CC2(CCCC2)C(=O)N1c1ccc(S(=O)(=O)NC2CCCCC2)cc1Cl	n
Cc1c(NC(=O)c2c(F)cccc2F)cc2c(c1[N+](=O)[O-])C(C)(C)CC2(C)C	n
Cc1ccc(C)n1-c1cc([N+](=O)[O-])ccc1N1CCN(C(=O)N(C)C)CC1	n
CN(C)C(=O)Cc1c(Cl)sc2ccccc12	n
COc1ccc(N=C2NC(=O)CC(C(=O)Nc3ccc(Br)cc3)S2)cc1 (stereo unspecified)	n
C=CCN=C1NC(=O)C(CC(=O)Nc2ccc(Cl)cc2)S1 (stereo unspecified)	n
CC1CCN(c2nc3ccccc3nc2SCC(=O)NCC2CCCO2)CC1 (stereo unspecified)	n
O=C(C1Sc2nnc(-c3ccccc3)n2NC1c1ccccc1)N1CCCC1 (stereo unspecified)	n
CCOC(=O)c1cnc(NNC(=O)c2ccc(Cl)cc2Cl)nc1C(F)(F)F	n
COc1cc(SC)ccc1C(=O)Nc1nc2ccc(S(C)(=O)=O)cc2s1	n
O=C(O)C1C2CCC(Br)(CC2)C1C(=O)O (stereo unspecified)	n
Cc1ccc(C)c(NS(=O)(=O)c2ccc3c4c(cccc24)C(=O)S3)c1	3.73
